Screens (PubChem)
Only some compounds are listed: those with a hit (about 3.6% of all), similar ones and a draw of the others.
Nrf2 block = Nrf2 qHTS screen for inhibitors. actives 2.1% (n = 360,000). AID 504444, 2011. Potency, µM (series often up to 46 µM), for inactives: at the top dose activity change, negative = inhibition, hits mostly inhibitors. A549 ARE-Fluc reporter, luciferase luminescence, 18-24 h; further: on the % scale 0 is the no-effect control and ±100 the full control effect; nearly all actives have a fitted effect of over 60% in size
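A549 ARE_Fluc cells, 5000/well, 5% FBS OPTI-MEM; compounds in dose-response, 18-24 h at 37 °C/5% CO2; CellTiter-Fluor viability read (Ex 405/Em 525), then BugLite luciferase luminescence = Nrf2 activity.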
Nrf2 activator = qHTS of Nrf2 Activators | AREc32 ARE-luciferase reporter (MCF7-derived line), luminescence, 24 h | Potency, µM (titrated, usually from 46.1 µM), for inactives: at the highest dose activation, usual class: activators | actives 0.31% (n = 410,000); further: % of control where 0% means no effect; nearly all actives have a fitted effect of over 65% in size
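ARE activation measured as luciferase luminescence (Steady-Glo, 30 min RT) in AREc32_Fluc cells after 24 hr compound exposure at 37 deg C, 5% CO2; cells seeded overnight at 1000/well in OPTI-MEM, 5% FBS.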
A549 tox-1 = Nrf2 qHTS screen for inhibitors: counterscreen for cytotoxicity; Potency, µM (doses to about 46 µM), for inactives: top-dose activity change, negative = cytotoxicity, hits mostly inhibitors; AID 504648, 2011; actives 0.16% (n = 390,000); A549 ARE-Fluc cells, CellTiter-Fluor viability, 18-24 h; further: on the % scale 0 is the no-effect control and ±100 the full control effect
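A549 ARE-Fluc cells in 5% FBS OPTI-MEM, 5000 cells/well, rested 2 h then exposed to compounds in concentration-response for 18-24 h at 37 °C. Viability by CellTiter-Fluor fluorescence (Ex 405/Em 525) after 30 min; luciferase luminescence (BugLite, 15 min, RT) read afterwards.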
TGFb inhibitor = qHTS for Inhibitors of TGF-b. HepG2 CAGA-GFP TGF-b/SMAD3 reporter, GFP fluorescence, 18 h; TGF-beta stimulated, 500 pg/mL final. Potency, µM (highest dose often 46.1 µM), without a hit: at the highest dose activity, negative = inhibition, hits mostly inhibitors. actives 1.2% (n = 410,000). AID 588855, 2011; further: on the % scale 0 is the no-effect control and ±100 the full control effect; nearly all actives have a fitted effect of over 65% in size
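Read-out: total well GFP (ex488/em500-530) summed from mean per-cell fluorescence. Cells: HEPG2 CAGA-GFP, 1% FBS DMEM, 18 h at 37 degrees C with 500 pg/mL final TGF-beta. Unstimulated wells served as the full-inhibition control; stimulated DMSO wells = 0%.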
HepG2 viability = qHTS for Inhibitors of TGF-b: Cytotox Counterscreen; HepG2 CAGA-GFP viability, ATP luminescence, 18 h; Potency, µM (top dose mostly 46.1 µM), for inactives: top-dose activity change, negative = cytotoxicity, usual class: cytotoxic; actives 0.76% (n = 410,000)
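CellTiter-Glo luminescence gave cytotoxicity after 18 hours at 37 degrees C. The cells were HepG2 CAGA-GFP in 1% FBS DMEM, stimulated with 500 pg/mL TGF-beta after compound addition. %Activity was normalised to no-cell wells (complete cell-killing) and DMSO (no toxicity), and curves were fitted and classified.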
FLuc enzyme inh = Nrf2 qHTS screen for inhibitors: Purified Fluc Biochemical Counterscreen for Hit Validation; shares compounds with Nrf2 block; purified firefly luciferase, luminescence inhibition; Potency, µM (highest dose often 57.5 µM), inactives show at the top dose activity change, negative = inhibition, hits mostly inhibitors; actives 4% (n = 1,400); further: on the % scale 0 is the no-effect control and ±100 the full control effect; nearly all actives have a fitted effect of over 65% in size
Target sequence (P08659 whole entry, looked up): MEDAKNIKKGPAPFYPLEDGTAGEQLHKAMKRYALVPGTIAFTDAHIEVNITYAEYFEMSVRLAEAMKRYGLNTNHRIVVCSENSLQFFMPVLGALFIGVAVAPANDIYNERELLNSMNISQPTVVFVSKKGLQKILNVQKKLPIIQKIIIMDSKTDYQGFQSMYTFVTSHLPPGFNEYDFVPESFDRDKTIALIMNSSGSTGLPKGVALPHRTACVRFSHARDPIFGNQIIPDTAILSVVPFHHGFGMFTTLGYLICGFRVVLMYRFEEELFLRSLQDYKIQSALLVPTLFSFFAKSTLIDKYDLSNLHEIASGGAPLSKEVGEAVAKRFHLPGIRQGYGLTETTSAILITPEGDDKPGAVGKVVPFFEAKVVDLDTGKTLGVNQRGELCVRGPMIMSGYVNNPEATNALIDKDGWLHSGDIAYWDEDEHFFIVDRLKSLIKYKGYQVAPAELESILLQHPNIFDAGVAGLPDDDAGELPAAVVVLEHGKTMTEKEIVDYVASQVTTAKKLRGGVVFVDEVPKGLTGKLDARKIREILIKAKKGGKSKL
A549 tox-2 = Nrf2 qHTS screen for inhibitors: A549 ARE-Fluc Cytotoxicity Counterscreen for Hit Validation | shares compounds with Nrf2 block | A549 ARE-Fluc cells, cytotoxicity counterscreen | Potency, µM (titrated, usually from 46.1 µM), for inactives: at the top dose activity change, negative = cytotoxicity, hits mostly inhibitors | actives 2% (n = 1,400) | AID 720523, 2013;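 further: cells exposed to compounds for 18 to 24 hours; on the % scale 0 is the no-effect control and ±100 the full control effect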
Nrf2 ARE inh = Nrf2 qHTS screen for inhibitors: Nrf2 A549 ARE-Fluc Confirmation Assay for Hit Validation; Potency, µM (highest dose often 46.1 µM), for inactives: at the highest dose activity change, negative = inhibition, usual class: inhibitors; A549 ARE-firefly luciferase reporter, luminescence; actives 74% (n = 1,400); shares compounds with Nrf2 block; further: on the % scale 0 is the no-effect control and ±100 the full control effect; nearly all actives have a fitted effect of over 65% in size
Starred values were filed as active, the others as inactive; ? = inconclusive; / = no result given. The call rests on the fitted dose curve; in most records, active means well fitted curve in the direction sought with a large enough effect; inconclusive means small, poorly fitted or top-dose-only effect, or another doubt; inactive means no such curve, though single readings can be large; an effect the other way counts as inactive or inconclusive. Potency means the concentration at half of the fitted maximal effect.

SMILES	Nrf2 block	Nrf2 activator	A549 tox-1	TGFb inhibitor	HepG2 viability	FLuc enzyme inh	A549 tox-2	Nrf2 ARE inh
CCn1c(SCc2cccc(Br)c2)nnc1-c1nonc1NC(C)=O	?	-0.4%	6.2%	?	-20.4%	/	/	/
O=C1c2ccccc2C(=O)C1Cc1cccc2ccccc12	-2.3%	13.3%	-11.3%	0.0%	-15.1%	/	/	/
CC(=O)c1cccc(NS(=O)(=O)c2ccc(NC(=O)N3CCCCC3)cc2)c1	8.2µM*	0.3%	-13.4%	-16.1%	6.5%	-0.3%	-3.0%	14.6µM*
CCCC(=O)Nc1nc(-c2ccc3c(c2)CCN3S(C)(=O)=O)cs1	8.2µM*	5.8%	-12.6%	-20.8%	-2.6%	?	-14.5%	?
CCC(=O)[C@@]1(C)[C@H](C)C[C@H]2[C@@H]3CCC4=CC(=O)C=C[C@]4(C)[C@H]3[C@@H](O)C[C@@]21C	0.0164µM*	-1.1%	-9.3%	36.2%	-1.4%	3.1%	-9.3%	0.0184µM*
Cc1cc(Nc2ccc(F)cc2)n2c(nc3ccccc32)c1C#N	-12.9%	0.0%	-1.9%	-9.6%	-1.0%	/	/	/
O=c1[nH]c(=O)n([C@@H]2O[C@H](CO)[C@@H](O)[C@H]2O)cc1F	/	/	/	39.1%	-49.5%	-0.2%	?	46.0%
COc1ccccc1NC(=S)N1CCCC1	?	0.3%	22.5%	8.6%	7.3%	/	/	/
O=C(Nc1nc(-c2cc3ccccc3o2)cs1)c1ccc(S(=O)(=O)N2CCCC2)cc1	4.11µM*	-0.6%	-25.4%	-31.0%	-19.9%	-17.2%	-19.4%	5.17µM*
CN(C)S(=O)(=O)c1cccc(C(=O)NCCNC(=O)c2cccc(S(=O)(=O)N(C)C)c2)c1	-7.3%	0.6%	2.2%	1.6%	9.7%	/	/	/
CCCC1OC2CC3C4CCC5=CC(=O)C=CC5(C)C4C(O)CC3(C)C2(C(=O)O)O1 (centres undefined)	0.461µM*	0.0%	-15.4%	1.1%	-2.1%	-2.8%	-15.4%	1.3µM*
Cc1ccc(C(=O)n2nc(-c3cccnc3)nc2N)cc1	1.3µM*	-2.9%	-17.5%	-28.2%	2.3%	-1.1%	6.2%	4.61µM*
COc1ccc(NC(C)=O)cc1NC(=O)c1c(C)noc1C	/	2.4%	/	-9.5%	-7.3%	/	/	/
CC(=O)c1sc(NC(=O)CS(=O)(=O)c2ccc(F)cc2)nc1C	12.1%	0.0%	5.4%	-14.3%	3.9%	/	/	/
Cc1oc(-c2ccc(Cl)cc2)nc1CN1CCCC(C(=O)N2CCN(C(=O)c3ccco3)CC2)C1 (centres undefined)	3.26µM*	0.5%	16.8%	?	-28.8%	0.2%	-15.1%	6.51µM*
